SMILES strings stand for the structures. In all, about 100,000 compounds went through this assay and about 770 (0.77%) were called active. No stated cut-off is given here; in the data, active means inhibition above about 50%; inactive means the rest. Only a selection was taken, and actives are over-represented in it overall.

This test deals with Gag-Pol polyprotein (Human immunodeficiency virus type 1 group M subtype B (isolate HXB2)) (UniProt P04585). The test is described as follows: RNase H inhibition, HIV 1 Gag Pol polyprotein, FRET biochemical assay, screening (AID 372). Particulars: HIV-1 RT RNase H, FRET RNA/DNA substrate fluorescence; at 10 µM; hits give high values.
The term inhibition denotes the share of the control response that was lost under treatment. As to `Cc1cc(C)c2nc3s/c(=C\c4ccc(Cl)cc4Cl)c(=O)n3c2c1`, the inhibition is 0% (inactive).
Turning to `O=C(NCCc1ccccc1)/C(=C/c1ccco1)c1ccccc1`, the inhibition was 2% (inactive).
For `CC(=O)OCCNc1ccc2noc3c2c1C(=O)c1ccccc1-3` the value was 0% (inactive).
For `COc1ccc2oc(=O)c(-c3csc(Nc4ccccc4)n3)cc2c1` the value was 17% (inactive); for `O=[N+]([O-])c1ccc(/C=C/C=N/Nc2nc(N3CCOCC3)nc(N3CCOCC3)n2)cc1`, 2% (inactive); for `CCOC(=O)c1ccc(N2NC(=O)/C(=C/c3ccccc3O)C2=O)cc1`, 14% (inactive).
As for `Cc1ccc([N+](=O)[O-])cc1NC(=O)c1cccc2c1C(=O)c1ccccc1-2`, the figure is 0% (inactive); as for `S=c1[nH]c2ccccc2n1CCOc1ccccc1`, 30% (inactive).
For the compound `CC(C)(C)N(Cc1ccccc1)C(=O)CCN1C(=O)/C(=C\c2cccs2)SC1=S`, the inhibition was 12% (inactive).
As for `N#C/C(=C\c1ccc(I)o1)c1ccccc1`, the figure is 41% (inactive); as for `CCOc1ccc(C(=O)NC(=S)Nc2ccc3nn(-c4ccccc4)nc3c2)cc1[N+](=O)[O-]`, 18% (inactive); as for `Cc1ccc2oc(-c3cccc(NC(=O)/C=C/c4ccco4)c3)nc2c1`, 6% (inactive).
For `CC(=O)Nc1ccc(N2C(=O)/C(=C/c3ccc([N+](=O)[O-])cc3)C=C2c2ccccc2)cc1` the value was 0% (inactive).
For `O=S(=O)(Nc1ccccc1C(F)(F)F)c1ccccc1` the value was 4% (inactive); for `COc1cc(C(=O)Nc2ccc(Cc3ccncc3)cc2)cc(OC)c1OC`, 56% (active); for `O=C1/C(=C\c2ccc(O)c(O)c2)SC(=S)N1Cc1ccccc1`, 73% (active).
In the case of `COC(=O)c1ccccc1NS(=O)(=O)c1ccc(NC(C)=O)cc1`, the inhibition was 4% (inactive).
For `Cc1ccc(N2C(=O)NC(=O)/C(=C/c3ccc(-c4ccc(Cl)cc4Cl)o3)C2=O)cc1` the value was 36% (inactive); for `O=C(Cc1ccccc1)Nc1ccncc1`, 11% (inactive).
As for `COc1cccc(Nc2nc(-c3cc4cc(Br)ccc4oc3=O)cs2)c1`, the figure is 12% (inactive); as for `O=C(N/N=C/c1ccc(O)cc1)c1ccc([N+](=O)[O-])cc1`, 0% (inactive); as for `COc1ccc(C)cc1NC(=O)C(=O)NCc1ccccc1`, 59% (active).
Regarding `Clc1cccc(OCCCN2CCOCC2)c1Cl`, the inhibition is 2% (inactive).
As for `O=C1NC(=S)NC(=O)C1=Cc1cc(Br)ccc1OCc1cccc2ccccc12`, the figure is 32% (inactive); as for `CCOc1cc(/C=C/C(=O)O)c(Br)cc1OC`, 8% (inactive).
For `COc1cc(/C=C2/SC(=S)NC2=O)cc(Cl)c1OS(=O)(=O)c1ccc(C)cc1` the value was 54% (active); for `Oc1ccc2c(c1)C1CCCCC1(N1CCCCC1)O2` (configuration not stated), 0% (inactive).
For `CC1=C(C#N)C(=O)NC(=O)/C1=C\c1ccc(-c2ccc(Cl)c(Cl)c2)o1` the value was 50% (active).
With `COc1ccc(C2C3=C(CC(C)(C)CC3=O)Nc3ccccc3N2C(=O)CC(C)C)cc1` (configuration not stated), the inhibition is 3% (inactive).
As for `O=C(CC1OC(=O)c2ccccc21)c1ccccc1` (configuration not stated), the figure is 1% (inactive); as for `COC(=O)C1=C(C)N(Cc2ccccc2)C(=O)/C1=C\c1c(Cl)cccc1Cl`, 47% (inactive).
For `CCc1ccc(/C=C2\SC(=O)NC2=O)cc1` the value was 4% (inactive).
For `O=C(COc1ccccc1)Nc1ccc2oc(-c3ccc(Cl)cc3)nc2c1` the value was 49% (inactive); for `CC(c1ccccc1)C1CC(=O)N(c2ccccc2)C1=O` (configuration not stated), 0% (inactive); for `Cc1cc2nn(-c3ccc(Cl)cc3)nc2cc1NC(=O)c1ccc(Cl)cc1Cl`, 58% (active).
As for `O=C(Nc1cccc(Cl)c1)Nc1nc2ccc(Br)cc2s1`, the inhibition is 35% (inactive).
In the case of `COc1ccc([N+](=O)[O-])cc1-c1ccc(/C=N/n2cnnc2)o1`, the inhibition was 57% (active).
As for `CCN(CC)S(=O)(=O)c1ccc(Cl)c(C(=O)Nc2ccc(OC)cc2)c1`, the inhibition is 0% (inactive).
Take `Cc1ccc2nc(-c3ccc(Cl)c(NC(=S)NC(=O)c4ccccc4C)c3)oc2c1`: the inhibition was 42% (inactive).
For `COc1ccc(N2C(=O)/C(=C/c3ccc(-c4ccccc4[N+](=O)[O-])o3)SC2=S)cc1` the value was 26% (inactive); for `N#C/C(=C\c1ccccc1[N+](=O)[O-])C(N)=O`, 0% (inactive); for `CCOC(=O)c1ccc(NC(=O)c2ccc([N+](=O)[O-])o2)cc1`, 50% (active).
As for `NC(=O)c1cccc2c1NC(C(=O)O)C1CC=CC21` (configuration not stated), the figure is 22% (inactive); as for `O=C(Nc1ccc(-c2cnc(-c3ccc(NC(=O)c4ccccc4)cc3)nc2)cc1)c1ccccc1`, 0% (inactive); as for `CCN(CC)CCN1C(=O)C(=O)/C(=C(\O)c2ccc([N+](=O)[O-])cc2)C1c1ccc(OC)cc1` (configuration not stated), 2% (inactive).
As to `CC1=C(C(=O)Nc2ccc(C)c(Cl)c2)C(c2cccc([N+](=O)[O-])c2)NC(=O)N1` (configuration not stated), the inhibition was 6% (inactive).
For `Brc1ccc(N2COc3ccc4ccccc4c3C2)cc1` the value was 18% (inactive); for `CCC1CCc2c(sc(NC(=O)c3ccc(Br)o3)c2C(=O)OC)C1` (configuration not stated), 13% (inactive); for `Cc1ccc(C(=O)NC(=S)Nc2cc(Cl)cc(Cl)c2)cc1`, 14% (inactive).
For `O=C(/C=C/c1ccc(-c2ccc(Cl)cc2Cl)o1)c1ccccc1` the value was 13% (inactive); for `O=C(Nc1ccc(Cl)cc1)c1cccc(N2C(=O)c3cccnc3C2=O)c1`, 0% (inactive); for `O=C(Cn1c(NCCO)nc2ccccc21)c1cccc(Br)c1`, 3% (inactive).
For `CCOc1ccc(/C=C2\SC(=S)N(CCC(=O)Nc3cccnc3)C2=O)cc1` the value was 22% (inactive).
Turning to `CCOc1ccc(/C=C(/C#N)c2nc3ccccc3[nH]2)cc1OC`, the inhibition is 0% (inactive).
Turning to `COc1ccc2nc(N/C(N)=N/S(=O)(=O)c3ccc(C)cc3)nc(C)c2c1`, the inhibition is 5% (inactive).
As for `O=C(/C=C/c1ccco1)Nc1ccc2nn(-c3ccccc3)nc2c1`, the figure is 24% (inactive).
With `O=C1CSC(c2ccc(Cl)c(Cl)c2)N1CCc1ccccc1` (configuration not stated), the inhibition is 7% (inactive).
For `O=C(Nc1ccc(-c2nc3ccccc3[nH]2)cc1)c1ccc(Cl)c(Cl)c1` the value was 59% (active); for `Cc1ccc(/C(N)=N/OC(=O)c2ccc(C)cc2Cl)cc1`, 10% (inactive).
As for `COc1ccc(N2C(=O)C(=O)/C(=C(\O)c3ccc([N+](=O)[O-])cc3)C2c2ccc(Br)cc2)cc1` (configuration not stated), the figure is 4% (inactive).
Consider `Cc1cc(=O)oc2cc3occ(-c4ccccc4)c3cc12`, for which the inhibition is 57% (active).
For `Cc1cc(C)c2oc(-c3cccc(NC(=O)Cc4ccc(Cl)cc4)c3)nc2c1` the value was 25% (inactive); for `CCOc1ccc(NC(=O)c2ccc(-c3ccc([N+](=O)[O-])cc3OC)o2)cc1`, 36% (inactive); for `Ic1ccc(Nc2nc3ccccc3nc2Nc2ccc(I)cc2)cc1`, 34% (inactive).
`C=CCOc1cccc(/C=N/NC(=O)C(=O)Nc2ccc(C)c(C)c2)c1`: the inhibition is 1% (inactive).
As for `O=C(Cc1ccc(Cl)cc1)Nc1ccc2oc(-c3ccccc3Cl)nc2c1`, the inhibition was 54% (active).
For `O=S(=O)(N=C1C(Cl)=C(Cl)C(=NS(=O)(=O)c2ccccc2)C(Cl)=C1Cl)c1ccccc1` the value was 31% (inactive); for `Brc1ccc(/C=N/Nc2ncnc3c2cnn3-c2ccccc2)cc1`, 6% (inactive); for `CCC(C)c1ccc(NC(=S)NC(=O)c2ccc(OC)c(Br)c2)cc1` (configuration not stated), 9% (inactive).
For `COc1ccc2nc(-c3ccccc3)c(-c3ccccc3)nc2c1` the value was 6% (inactive); for `CC1=C(C)CC(C(=O)Nc2ccc(Br)cc2)C(C(=O)O)C1` (configuration not stated), 8% (inactive).
In the case of `Cc1cccc(C)c1NC(=O)c1ccc(N(Cc2ccc(Cl)cc2)S(C)(=O)=O)cc1`, the inhibition is 15% (inactive).
For `Cc1ccc(Cc2cnc(NC(=O)c3ccc(Br)cc3)s2)cc1` the value was 0% (inactive); for `Cc1nnc(Nc2ccc3c(c2)ncn3C)c2ccccc12`, 0% (inactive); for `CCCCNCCCOc1cc(Cl)ccc1Cl`, 57% (active).
Take `COc1ccc(OCC(=O)Nc2cccc(-c3nc4ccccc4s3)c2)cc1`: the inhibition is 7% (inactive).
For `O=C(CSc1nc2ccc(N3C(=O)c4ccccc4C3=O)cc2s1)Nc1ccc(F)cc1` the value was 11% (inactive); for `CN1C(=O)/C(=C\c2ccc(Sc3ccc(Cl)cc3)o2)SC1=S`, 22% (inactive); for `O=C(/C=C/c1ccccc1)Nc1ccc(-c2nnc(-c3ccco3)o2)cc1`, 0% (inactive).
For `Brc1ccc(CN2CCN(c3ncccn3)CC2)s1` the value was 1% (inactive); for `c1cc2ccc3ccc(CN4CCOCC4)c4ccc(c1)c2c34`, 0% (inactive); for `CC(=O)C1C(=O)C=C(c2cccs2)CC1c1ccccc1` (configuration not stated), 0% (inactive).
As for `N#Cc1c(/N=C/c2cc(Br)ccc2Br)sc2c1CCCC2`, the figure is 15% (inactive); as for `Oc1ccc(Nc2nc3ccccc3nc2Nc2ccc(O)cc2)cc1`, 12% (inactive); as for `CC(=O)Nc1ccc(NC(=O)c2cccc3ccccc23)cc1`, 32% (inactive).
`Cc1ccc(C(=O)Nc2ccc3nn(-c4ccc(F)cc4)nc3c2)cc1[N+](=O)[O-]`: the inhibition is 40% (inactive).
For `S=C(Nc1ccccc1)N1CCN(C(c2ccccc2)c2ccccc2)CC1` the value was 56% (active).
For `COc1ccccc1N1C(=O)/C(=C/C(C)=C/c2ccccc2)SC1=S` the value was 13% (inactive).
As for `CC(C)(C)c1cc(CCC(=O)NCCN2C(=O)c3ccccc3C2=O)cc(C(C)(C)C)c1O`, the figure is 2% (inactive); as for `COc1ccccc1S(=O)(=O)CC(SC#N)c1ccccc1` (configuration not stated), 4% (inactive).
As to `COc1cccc(/C=N/N2CCN(Cc3cccc4ccccc34)CC2)c1O`, the inhibition is 8% (inactive).
Regarding `CCOC(=O)C1=C(C)N=c2s/c(=C\c3ccc(-c4ccc(Cl)cc4[N+](=O)[O-])o3)c(=O)n2C1c1ccc(OC)cc1` (configuration not stated), the inhibition is 43% (inactive).
For `O=C1NC(=Nc2cccc(Cl)c2Cl)S/C1=C\c1ccc(F)cc1` the value was 22% (inactive); for `COc1cc2ccccc2cc1C(=O)Nc1cc([N+](=O)[O-])ccc1F`, 46% (inactive); for `COc1ccc(C2NC(=O)NC(C)=C2C(=O)OCC(Cl)(Cl)Cl)cc1OC` (configuration not stated), 2% (inactive).
As for `COc1ccc(C(=O)Nc2sc3c(c2C(N)=O)CCCC3)cc1`, the figure is 17% (inactive); as for `CCOC(=O)c1c(N)sc2c1CCc1ccccc1-2`, 51% (active).

The values above are taken from PubChem BioAssay AID372 (MTDP, 2006).
